Measurements taken from PubChem BioAssay (NCATS).
Results filed as inconclusive are left out. Activity calls are given as the source filed them. Unless noted, the call rests on the fitted dose curve.

Experiments:
[1] = Natriuretic polypeptide receptor (hNpr1) antagonism - Pilot counterscreen GloSensor control cell line (AID 1347045); further: series mostly up to about 38 µM
Method in brief: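 HEK293 cGMP GloSensor cells preloaded 2 h with 2% GloSensor reagent, then compound 30 min before baseline luminescence read. Stimulated with 50 uM sodium nitroprusside, 20 min at room temperature, then read again; counterscreen for Npr1 antagonism.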

[2] = molecular target: Atrial natriuretic peptide receptor 1 (Homo sapiens) (UniProt P16066); assay: Natriuretic polypeptide receptor (hNpr1) antagonism - Pilot screen (AID 1347049);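 further: agonist-evoked cGMP luminescence read 20 min after hNppA addition; series mostly up to about 58 µM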
Chain of Atrial natriuretic peptide receptor 1 (Homo sapiens) (P16066 whole entry, looked up): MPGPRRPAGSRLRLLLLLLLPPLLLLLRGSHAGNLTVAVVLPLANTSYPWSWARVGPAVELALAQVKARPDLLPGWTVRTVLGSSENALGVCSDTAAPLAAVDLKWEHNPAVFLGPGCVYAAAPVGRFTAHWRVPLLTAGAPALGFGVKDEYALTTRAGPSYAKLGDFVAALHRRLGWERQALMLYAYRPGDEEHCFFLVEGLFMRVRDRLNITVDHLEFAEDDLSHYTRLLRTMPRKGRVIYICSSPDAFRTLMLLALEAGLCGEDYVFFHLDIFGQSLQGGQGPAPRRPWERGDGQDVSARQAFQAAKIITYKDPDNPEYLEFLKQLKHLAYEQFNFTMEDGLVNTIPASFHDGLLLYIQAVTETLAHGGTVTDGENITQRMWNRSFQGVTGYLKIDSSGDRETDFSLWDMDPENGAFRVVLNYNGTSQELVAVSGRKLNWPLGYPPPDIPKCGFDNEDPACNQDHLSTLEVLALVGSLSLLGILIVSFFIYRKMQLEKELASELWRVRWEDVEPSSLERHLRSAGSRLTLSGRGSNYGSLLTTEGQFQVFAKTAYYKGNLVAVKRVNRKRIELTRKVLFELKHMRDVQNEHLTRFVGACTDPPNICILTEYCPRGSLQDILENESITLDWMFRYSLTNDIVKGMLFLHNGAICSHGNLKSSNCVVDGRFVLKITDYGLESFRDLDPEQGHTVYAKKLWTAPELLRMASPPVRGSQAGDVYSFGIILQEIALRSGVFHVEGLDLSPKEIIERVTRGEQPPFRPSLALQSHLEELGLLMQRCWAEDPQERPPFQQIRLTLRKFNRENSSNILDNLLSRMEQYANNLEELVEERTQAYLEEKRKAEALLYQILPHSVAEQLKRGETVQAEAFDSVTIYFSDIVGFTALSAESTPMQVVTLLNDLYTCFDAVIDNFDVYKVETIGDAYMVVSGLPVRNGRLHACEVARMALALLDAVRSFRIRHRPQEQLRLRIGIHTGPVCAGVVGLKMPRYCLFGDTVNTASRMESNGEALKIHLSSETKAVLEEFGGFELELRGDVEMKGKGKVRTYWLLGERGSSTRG
Method in brief: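 HEK293 cells co-expressing hNpr1 and the GloSensor pGS-40F cGMP luciferase sensor were preloaded with 2% GloSensor reagent for 2 h. Compounds were added for 30 min at room temperature, then cells were stimulated with 0.1 nM hNppA for 20 min before luminescence readout.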

[3] = molecular target: Atrial natriuretic peptide receptor 2 (Homo sapiens) (UniProt P20594); assay: Natriuretic polypeptide receptor (hNpr2) antagonism - Pilot subtype selectivity assay (AID 1347050)
Chain of Atrial natriuretic peptide receptor 2 (Homo sapiens) (P20594 whole entry, looked up): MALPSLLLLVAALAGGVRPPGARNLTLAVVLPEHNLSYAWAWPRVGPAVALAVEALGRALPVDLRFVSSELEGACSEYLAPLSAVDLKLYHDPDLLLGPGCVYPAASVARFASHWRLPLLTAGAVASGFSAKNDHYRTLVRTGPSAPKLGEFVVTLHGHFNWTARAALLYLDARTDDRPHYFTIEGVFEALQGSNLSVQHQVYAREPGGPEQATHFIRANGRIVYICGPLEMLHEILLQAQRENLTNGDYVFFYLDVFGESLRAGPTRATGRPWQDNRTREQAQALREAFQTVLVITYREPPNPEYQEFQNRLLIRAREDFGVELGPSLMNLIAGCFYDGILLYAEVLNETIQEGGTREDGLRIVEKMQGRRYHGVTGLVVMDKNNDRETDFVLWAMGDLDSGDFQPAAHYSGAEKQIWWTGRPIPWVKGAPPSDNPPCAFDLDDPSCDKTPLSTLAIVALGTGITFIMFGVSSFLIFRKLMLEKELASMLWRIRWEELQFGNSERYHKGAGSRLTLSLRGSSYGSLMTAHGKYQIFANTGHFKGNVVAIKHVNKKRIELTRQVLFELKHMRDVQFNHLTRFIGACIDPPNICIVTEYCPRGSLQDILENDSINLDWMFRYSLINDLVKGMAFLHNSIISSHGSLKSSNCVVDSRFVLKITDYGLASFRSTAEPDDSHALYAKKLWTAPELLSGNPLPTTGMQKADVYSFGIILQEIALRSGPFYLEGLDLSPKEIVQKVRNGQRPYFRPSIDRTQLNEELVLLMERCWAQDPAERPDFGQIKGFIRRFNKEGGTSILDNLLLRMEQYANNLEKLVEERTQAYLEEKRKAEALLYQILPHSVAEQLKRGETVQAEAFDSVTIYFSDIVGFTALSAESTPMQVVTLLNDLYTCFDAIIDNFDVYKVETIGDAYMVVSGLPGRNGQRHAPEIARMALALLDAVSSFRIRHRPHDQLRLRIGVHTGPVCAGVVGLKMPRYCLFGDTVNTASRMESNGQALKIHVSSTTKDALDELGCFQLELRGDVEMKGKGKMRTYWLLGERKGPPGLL
Method in brief: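 cGMP-sensor HEK293/hNpr2 cells; 2% GloSensor reagent 2 h RT; compounds 30 min; baseline luminescence read; 1 nM hNppC agonist 20 min RT; final luminescence read by CCD camera. Antagonism = reduced post-agonist signal.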

[4] = NS1 protein of Zika virus - qHTS assay to identify small molecule inhibitors in human HEK 293 cells (AID 1347053; active means well fitted curve in the direction sought with a large enough effect; an effect the other way counts as inactive or inconclusive; further: series mostly up to about 46 µM; nearly all actives have a fitted effect of over 55% in size)
Method in brief: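 Following 20 h seeding, HEK 293 cells took compound, then 1 h later ZIKV MR766 (MOI = 0.5). Incubation ran 24 h at 37 C before TR-FRET detection of NS1; a drop in signal indicates inhibition.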

[5] = molecular target: T1, Tyrosine-protein phosphatase non-receptor type substrate 1 (Homo sapiens) + Leukocyte surface antigen CD47 (Homo sapiens) (UniProt P78324+Q08722); assay: CD47-SIRPalpha protein protein interaction - Alpha assay qHTS validation (AID 1347059; active means well fitted curve in the direction sought with a large enough effect; an effect the other way counts as inactive or inconclusive;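 further: bead proximity luminescence from CD47 binding SIRPalpha after compound preincubation with SIRPalpha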)
T1 sequence (P78324 whole entry, looked up, the tested form may be a part): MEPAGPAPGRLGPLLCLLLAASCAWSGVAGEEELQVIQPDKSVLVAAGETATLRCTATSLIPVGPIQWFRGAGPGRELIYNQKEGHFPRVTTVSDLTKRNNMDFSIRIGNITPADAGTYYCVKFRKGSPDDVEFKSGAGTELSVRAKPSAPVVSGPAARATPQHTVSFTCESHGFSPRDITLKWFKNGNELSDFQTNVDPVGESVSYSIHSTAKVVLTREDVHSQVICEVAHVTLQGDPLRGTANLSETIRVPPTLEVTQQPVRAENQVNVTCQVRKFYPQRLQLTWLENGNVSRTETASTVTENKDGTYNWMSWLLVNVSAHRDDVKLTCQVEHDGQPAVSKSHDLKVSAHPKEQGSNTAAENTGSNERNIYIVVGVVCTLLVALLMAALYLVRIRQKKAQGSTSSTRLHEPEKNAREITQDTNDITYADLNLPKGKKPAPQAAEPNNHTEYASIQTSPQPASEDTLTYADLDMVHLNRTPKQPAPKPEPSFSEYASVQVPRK
T1 sequence (Q08722 whole entry, looked up, the tested form may be a part): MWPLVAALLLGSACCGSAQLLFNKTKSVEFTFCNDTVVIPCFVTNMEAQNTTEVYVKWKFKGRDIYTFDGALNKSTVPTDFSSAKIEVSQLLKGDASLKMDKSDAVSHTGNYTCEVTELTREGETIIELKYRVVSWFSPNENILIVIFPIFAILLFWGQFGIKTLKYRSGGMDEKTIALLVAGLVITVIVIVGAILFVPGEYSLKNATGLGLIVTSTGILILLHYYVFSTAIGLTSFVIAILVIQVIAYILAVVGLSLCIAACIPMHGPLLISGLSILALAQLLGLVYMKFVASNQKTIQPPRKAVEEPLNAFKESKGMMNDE
Method in brief: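 Soluble extracellular domains: Avi-tag biotinylated SIRPalpha (25 nM) preincubated 30 min RT with compound, then 6His-CD47 (12.5 nM) 30 min; Ni-NTA acceptor and streptavidin donor beads (10 ug/mL) 30 min, AlphaScreen read. PBS pH 7.4, 0.05% IGEPAL.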

[6] = molecular target: Parathyroid hormone/parathyroid hormone-related peptide receptor (Homo sapiens) (UniProt Q03431); assay: qHTS for PTHR1 Agonists: Optimization Screen against the NCGC LOPAC library (AID 1347079; active means well fitted curve in the direction sought with a large enough effect; an effect the other way counts as inactive or inconclusive;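 further: GloSensor cAMP luminescence in HEK-293 GP2 cells expressing human PTHR1 with IBMX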)
Chain of Parathyroid hormone/parathyroid hormone-related peptide receptor (Homo sapiens) (Q03431 whole entry, looked up): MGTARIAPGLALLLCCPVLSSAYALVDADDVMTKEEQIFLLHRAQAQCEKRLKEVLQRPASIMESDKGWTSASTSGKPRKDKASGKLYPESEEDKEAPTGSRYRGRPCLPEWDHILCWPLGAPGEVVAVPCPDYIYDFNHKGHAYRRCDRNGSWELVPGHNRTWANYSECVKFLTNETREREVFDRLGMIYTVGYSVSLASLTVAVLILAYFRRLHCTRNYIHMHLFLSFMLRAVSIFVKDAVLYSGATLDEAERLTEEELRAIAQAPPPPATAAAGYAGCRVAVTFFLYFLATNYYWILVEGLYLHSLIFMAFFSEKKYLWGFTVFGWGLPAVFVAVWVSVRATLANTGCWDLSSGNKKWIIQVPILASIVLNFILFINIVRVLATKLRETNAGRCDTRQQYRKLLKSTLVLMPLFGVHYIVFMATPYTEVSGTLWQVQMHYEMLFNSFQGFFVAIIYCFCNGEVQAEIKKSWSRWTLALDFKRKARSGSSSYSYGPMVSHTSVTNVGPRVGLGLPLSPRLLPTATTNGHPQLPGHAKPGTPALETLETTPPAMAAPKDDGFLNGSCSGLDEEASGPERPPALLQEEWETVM
Method in brief: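 Agonist readout: GloSensor cAMP luminescence, read after 15 min at room temperature. HEK-293-derived GP2 line carries PTHR1; compounds tested as a titration for 1 hr at 37C in presence of IBMX. M-PTH (1-15) served as control.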

[7] = qHTS for Inhibitors of the Functional Ribonucleoprotein Complex (vRNP) of Lassa (LASV) Arenavirus: LASV Primary Screen - GLuc reporter signal (AID 1347082; calls by dose curve; tested in HEK293 reporter line; further: nearly all actives have a fitted effect of over 60% in size; further: potency means the concentration at half of the fitted maximal effect)
[8] = qHTS for Inhibitors of the Functional Ribonucleoprotein Complex (vRNP) of Lassa (LASV) Arenavirus: Viability assay - alamar blue signal for LASV Primary Screen (AID 1347083; calls by dose curve; tested in HEK293 reporter line; further: nearly all actives have a fitted effect of over 80% in size; further: potency means the concentration at half of the fitted maximal effect)
[9] = qHTS for Inhibitors of the Functional Ribonucleoprotein Complex (vRNP) of Lymphocytic Choriomeningitis Arenaviruses (LCMV): Viability assay - alamar blue signal for LCMV Primary Screen (AID 1347085; calls by dose curve; tested in HEK293 reporter line; further: nearly all actives have a fitted effect of over 80% in size; further: potency means the concentration at half of the fitted maximal effect)
[10] = molecular target: Nucleoprotein (Lymphocytic choriomeningitis virus (strain Armstrong)) (UniProt P09992); assay: qHTS for Inhibitors of the Functional Ribonucleoprotein Complex (vRNP) of Lymphocytic Choriomeningitis Arenaviruses (LCMV): LCMV Primary Screen - GLuc reporter signal (AID 1347086); further: nearly all actives have a fitted effect of over 70% in size; further: potency means the concentration at half of the fitted maximal effect
Chain of Nucleoprotein (Lymphocytic choriomeningitis virus (strain Armstrong)) (P09992 whole entry, looked up): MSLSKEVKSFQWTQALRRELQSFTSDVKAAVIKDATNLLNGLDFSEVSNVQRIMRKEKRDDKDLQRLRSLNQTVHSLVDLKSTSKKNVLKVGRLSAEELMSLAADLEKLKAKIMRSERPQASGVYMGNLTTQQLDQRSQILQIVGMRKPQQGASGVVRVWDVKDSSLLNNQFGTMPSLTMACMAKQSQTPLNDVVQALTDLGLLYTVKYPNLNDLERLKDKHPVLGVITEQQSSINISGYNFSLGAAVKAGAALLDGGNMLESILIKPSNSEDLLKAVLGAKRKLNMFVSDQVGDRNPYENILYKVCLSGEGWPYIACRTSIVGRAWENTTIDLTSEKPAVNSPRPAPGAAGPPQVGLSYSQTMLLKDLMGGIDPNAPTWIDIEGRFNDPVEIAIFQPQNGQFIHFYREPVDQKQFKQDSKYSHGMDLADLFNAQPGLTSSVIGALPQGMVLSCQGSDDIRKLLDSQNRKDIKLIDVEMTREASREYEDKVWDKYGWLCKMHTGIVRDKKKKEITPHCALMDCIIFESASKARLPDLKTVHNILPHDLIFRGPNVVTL

[11] = molecular target: T1, Tyrosine-protein phosphatase non-receptor type substrate 1 (Homo sapiens) + Leukocyte surface antigen CD47 (Homo sapiens); assay: CD47-SIRPalpha protein protein interaction - LANCE assay qHTS validation (AID 1347057; active means well fitted curve in the direction sought with a large enough effect in the signal ratio, with a control signal flat, not every such curve was filed as active; the % refers to the signal ratio; further: series mostly up to about 38 µM)
Method in brief: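 First, His-tagged CD47 and Eu-labelled anti-His antibody met the compound for 30 min; next, site-specifically biotinylated SIRPalpha was added for 30 min; finally streptavidin-APC was added before reading the TR-FRET ratio.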

Measured: Potency

NC(CCP(=O)(O)O)C(=O)O (centres undefined)
inactive: [1] | [2] | [3] | [4] | [5] | [6] | [7] | [8] | [9] | [10]

CCCN(CCC)C1CCc2ccc(O)cc2C1 (centres undefined)
inactive: [1] | [2] | [3] | [4] | [5] | [6] | [7] | [8] | [9] | [10]

CCCN1CCO[C@@H]2c3cc(O)ccc3OC[C@H]21
inactive: [1] | [2] | [3] | [4] | [11] | [5] | [6] | [7] | [8] | [9] | [10]

Cc1cc2c(cc1C1(c3ccc(C(=O)O)cn3)CC1)C(C)(C)CCC2(C)C
inactive: [7] | [8] | [9] | [10]

Cc1cccc(C)c1NC(=O)c1ccccc1C(=O)O
inactive: [7] | [8] | [9] | [10]

COc1ccc2cc(CCC(C)=O)ccc2c1
inactive: [7] | [8] | [9] | [10]

O=C(O)c1ccc2c(c1)nc(Nc1cccc(Cl)c1)c1ccncc12
inactive: [7] | [8] | [9] | [10]

CNC(=O)c1ccc(N2C(=S)N(c3ccc(C#N)c(C(F)(F)F)c3)C(=O)C2(C)C)cc1F
inactive: [7] | [8] | [9] | [10]

O=c1[nH]c(-c2ccc(C(F)(F)F)cc2)nc2c1CSCC2
inactive: [7] | [8] | [9] | [10]

O=C1C(CCC(O)c2ccc(F)cc2)C(c2ccc(O)cc2)N1c1ccc(F)cc1 (centres undefined)
inactive: [7] | [8] | [9] | [10]

O=C(O)c1ccccc1NCCc1ccccc1
inactive: [7] | [8] | [9] | [10]

Cc1ccc(S(=O)(=O)Nc2cc(Cl)ccc2C(=O)Nc2nc(-c3ccccc3)cs2)cc1
inactive: [7] | [8] | [9] | [10]

CN1C(=O)C(Cc2c[nH]c3ccccc23)NC1=S (centres undefined)
inactive: [7] | [8] | [9] | [10]

C[C@]12CC[C@H](O)CC1=CC[C@@H]1[C@H]2CC[C@]2(C)C(c3cccnc3)=CC[C@H]12
inactive: [7] | [8] | [9] | [10]

CN1[C@@H]2CC[C@H]1CC(OC(=O)C(O)c1ccccc1)C2 (some centres undefined)
inactive: [7] | [8] | [9] | [10]

Cc1ccccc1N=Nc1ccc(N=Nc2c(O)ccc3ccccc23)c(C)c1
inactive: [7] | [8] | [9] | [10]

CCN(CC)CCNC(=O)c1ccc(NC(C)=O)cc1
inactive: [7] | [8] | [9] | [10]

CN(C)c1ccc(N=NS(=O)(=O)O)cc1
inactive: [7] | [8] | [9] | [10]

CCOC(=O)C(C)Oc1cccc2c(=O)n(CC(=O)Nc3ccc4c(c3)OCCO4)ccc12 (centres undefined)
inactive: [7] | [8] | [9] | [10]

O=C(Oc1ccccc1)c1cccc(C(=O)Oc2ccccc2)c1
inactive: [7] | [8] | [9] | [10]

CCN(c1ccccc1)c1cc(NC)[n+](C)c(C)n1
inactive: [7] | [8] | [9] | [10]

COc1ccc2c(c1)CC[C@H]1[C@@H]2CC[C@]2(C)[C@@H](NCCCCCCN3C(=O)C=CC3=O)CC[C@H]12
inactive: [7] | [8] | [9] | [10]

CN(C)CC/C=C1/c2ccccc2COc2ccc(CC(=O)O)cc21
inactive: [7] | [8] | [9] | [10]

O=C(O)CC(O)C(=O)O (centres undefined)
inactive: [7] | [8] | [9] | [10]

CCCOC(=O)c1ccc(O)cc1
inactive: [7] | [8] | [9] | [10]

C/C(=C1\CCOC(=O)S1)N(C=O)Cc1cnc(C)nc1N
inactive: [7] | [8] | [9] | [10]

CCn1cc(C(=O)O)c(=O)c2cc3c(cc21)OCO3
inactive: [7] | [8] | [9] | [10]

CCC(=O)N[C@H]1CC[C@H](C(=O)N(C)c2ccc(-c3nc4ccccc4o3)cc2)C1
active: [7] 9680 nM | [8] 3430 nM | [9] 2170 nM | [10] 3430 nM

CCOc1ccc(Cc2cc([C@@H]3O[C@H](CO)[C@@H](O)[C@H](O)[C@@H]3O)ccc2Cl)cc1
inactive: [7] | [8] | [9] | [10]

COc1cc(Oc2ccnc3cc(OC)c(OC)cc23)ccc1NC(=O)NC(C)c1nccs1 (centres undefined)
inactive: [7] | [8] | [9] | [10]

OC[C@H](Cc1ccccc1)Nc1nc(Oc2ccc3c(c2)CCC3)nc2c1ncn2Cc1ccc(-c2ccccc2)cc1
inactive: [7] | [8] | [9] | [10]

CC(C[N+](C)(C)C)OC(N)=O (centres undefined)
inactive: [7] | [8] | [9] | [10]

CCN(CC)CCCCNc1nc2cc(Cl)c(Cl)cc2nc1-c1ccc(-c2cccs2)s1
inactive: [7] | [8] | [9] | [10]

CC(C)(Sc1ccc(CCN(CCCCC2CCCCC2)C(=O)NC2CCCCC2)cc1)C(=O)O
inactive: [7] | [8] | [9] | [10]

Cn1c(=O)n(-c2ccc(C(C)(C)C#N)cc2)c2c3cc(-c4cnc5ccccc5c4)ccc3ncc21
active: [7] 38.5 nM | [8] 34.3 nM | [9] 61.1 nM | [10] 68.5 nM

Cc1nn(Cc2ccccc2Cl)c(C)c1CN(C)CC(O)COc1ccc(Cl)cc1 (centres undefined)
inactive: [7] | [8] | [9] | [10]

CC(C)(C)NCC(O)c1ccc(O)c(CO)c1 (centres undefined)
inactive: [7] | [8] | [9] | [10]

COc1cc(N2CCC(N3CCN(C)CC3)CC2)ccc1Nc1ncc(Cl)c(Nc2ccccc2S(=O)(=O)C(C)C)n1
inactive: [7] | [8] | [9] | [10]

CC[C@@H](C)[C@H](NC(=O)[C@H](CC1CCCCC1)NC(=O)c1ccno1)C(=O)N1CCC2(CCc3ccccc32)CC1
inactive: [7] | [8] | [9] | [10]

CCC(C(=O)O)c1ccc(N2Cc3ccccc3C2=O)cc1 (centres undefined)
inactive: [7] | [8] | [9] | [10]
